Experimental data as given in PubChem BioAssay (NCI).
Compounds without any hit were thinned out: in the full panel of roughly 83,000, 20% have a hit.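 Note: values are percent growth. 100 is the growth of untreated cells, values between 100 and 0 indicate rising inhibition; between -100 and 0 indicates cell death.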 A number with no mark means an inactive call. Calls of active or inactive are those of the source. The calls were made as follows: active = growth percent below 10; inactive = the rest.

Columns and labels:
Experiment in all cases: NCI-60 one-dose screen, 48 h (100 = growth as untreated, 0 = no growth, -100 = all killed)
Conditions in all cases: 10 µM unless noted
HCT-15 colon = test system: HCT-15 colon
HT29 colon = test system: HT29 colon
SNB-75 CNS = test system: SNB-75 CNS
SNB-19 CNS = test system: SNB-19 CNS
U251 CNS = test system: U251 CNS
PC-3 prostate = test system: PC-3 prostate
SK-MEL-5 melanoma = test system: SK-MEL-5 melanoma
UACC-62 melanoma = test system: UACC-62 melanoma
LOX IMVI melanoma = test system: LOX IMVI melanoma
SK-MEL-28 melanoma = test system: SK-MEL-28 melanoma
SK-MEL-2 melanoma = test system: SK-MEL-2 melanoma
EKVX NSCLC = test system: EKVX NSCLC
SN12C renal = test system: SN12C renal
UO-31 renal = test system: UO-31 renal
TK-10 renal = test system: TK-10 renal
ACHN renal = test system: ACHN renal
CAKI-1 renal = test system: CAKI-1 renal
A498 renal = test system: A498 renal
CCRF-CEM leukemia = test system: CCRF-CEM leukemia
MOLT-4 leukemia = test system: MOLT-4 leukemia

| SMILES | growth (HCT-15 colon) | growth (HT29 colon) | growth (SNB-75 CNS) | growth (SNB-19 CNS) | growth (U251 CNS) | growth (PC-3 prostate) | growth (SK-MEL-5 melanoma) | growth (UACC-62 melanoma) | growth (LOX IMVI melanoma) | growth (SK-MEL-28 melanoma) | growth (SK-MEL-2 melanoma) | growth (EKVX NSCLC) | growth (SN12C renal) | growth (UO-31 renal) | growth (TK-10 renal) | growth (ACHN renal) | growth (CAKI-1 renal) | growth (A498 renal) | growth (CCRF-CEM leukemia) | growth (MOLT-4 leukemia) |
| --- | --- | --- | --- | --- | --- | --- | --- | --- | --- | --- | --- | --- | --- | --- | --- | --- | --- | --- | --- | --- |
| O=C(Nc1cc(-c2cccnc2)nc(NCCCN2CCOCC2)n1)c1cc(Br)cc(C(F)(F)F)c1 | 6.87% (active) | 8.99% (active) | 72.1% | 69.6% | 33.1% | 57.7% | 3.78% (active) | -6.13% (active) | -16.8% (active) | -49.8% (active) | 81.3% | 77.4% | 67.2% | 42% | 65.4% | 75.6% | 61.8% | 53.7% | 42.8% | 45.1% |
| CCN(CC)c1ccc(/C=C/C=C2\NC(=O)NC2=O)cc1 | 29.5% | -30.1% (active) | 33.8% | 34.6% | 29.1% | 18.9% | 8.64% (active) | 33% | 33.2% | 57.5% | -13.5% (active) | 61.5% | 47.4% | 36.4% | 8.35% (active) | 47.2% | 16.7% | 22.4% | 40% | 41.1% |
| CCCSc1nc(N)nc2nc[nH]c12 | 104% | 112% | 108% | 102% | 107% | 99.4% | 101% | 87.6% | 99.3% | 126% | 106% | 106% | 98.3% | 93.5% | 154% | 96.4% | 128% | 123% | 115% | 121% |
| COc1ccc(C2=C(c3cn(C)c4ccccc34)C(=O)OC2)cc1OC | 23.7% | 6.9% (active) | -29.3% (active) | 38.3% | 35.1% | 21.3% | 16.4% | 26.8% | 49.6% | 69.9% | 33.6% | 53% | 36.9% | 25% | 61.4% | 34% | 25.6% | -10.9% (active) | 31.2% | 32.4% |
| Nc1nc(N)c2c(n1)NC(c1ccc(F)cc1)C1CCc3ccccc3C1=N2 (stereo not given) | 49.6% | 27.9% | 63.1% | 70.7% | 41.8% | 45% | 1.07% (active) | 47.5% | 52.8% | 93.4% | 97.7% | 45.3% | 63.1% | 59.7% | 36.3% | 49.7% | 44.8% | 58.1% | 35.9% | 19.9% |
| Cn1cc(-c2noc(-c3cn(C)c4ncccc34)n2)c2cc(Cl)ccc21 | 92.8% | 83.1% | 101% | 100% | 95.6% | 89.3% | 94.7% | 93.1% | 93.4% | 93% | 97.3% | 89.3% | 92.1% | 78.9% | 89.5% | 89.3% | 86.6% | 82.7% | 99.8% | 96.1% |
| Cn1cc(-c2noc(-c3cn(C)c4ncc(F)cc34)n2)c2cc(Cl)ccc21 | 65.8% | 25.5% | -24.2% (active) | 70.1% | 19.4% | 79.4% | 87% | 77.8% | 52.5% | 85.8% | 101% | 47.1% | 40.8% | 53.3% | 28% | 10.2% | 43.2% | 69.2% | 99.7% | 78.2% |
| CC[C@]12C=CCN3CC[C@@]4(c5ccc(OC)cc5N(C)[C@H]4[C@@](O)(C(=O)OC)[C@@H]1OC(=O)CCC(=O)N[C@H](Cc1c[nH]c4ccccc14)C(=O)OC)[C@@H]32 | -24.1% [100 µM] (active) | 5.23% [100 µM] (active) | -68.8% [100 µM] (active) | -51.2% [100 µM] (active) | 3.72% [100 µM] (active) | -15.8% [100 µM] (active) | -53% [100 µM] (active) | -61.1% [100 µM] (active) | -54.4% [100 µM] (active) | -49.6% [100 µM] (active) | -48.8% [100 µM] (active) | -58.7% [100 µM] (active) | -68.7% [100 µM] (active) | -55.5% [100 µM] (active) | -38.7% [100 µM] (active) | -64.7% [100 µM] (active) | -71% [100 µM] (active) | -49.9% [100 µM] (active) | 7.07% [100 µM] (active) | -12.4% [100 µM] (active) |
| Cc1cc(C)nc(SCC(=O)Nc2cccc(N=Cc3ccccc3O)c2)n1 | 105% | 101% | 81.9% | 93% | 94.9% | 90.3% | 103% | 94.1% | 103% | 106% | 114% | 97.9% | 96.5% | 76.7% | 106% | 99.2% | 81.4% | 82.5% | 88.6% | 98.9% |
| CCOc1cc(/C=N\NC(=O)N/N=C/c2ccc(O)c(OCC)c2)ccc1O | 28.7% | 27.6% | 0.378% (active) | 39.8% | 33.7% | 33% | 11.5% | 26.2% | 42.6% | 52.3% | 49.8% | 60.6% | 51.3% | 59.1% | 34.3% | 45.6% | 37.9% | 72.6% | 16.5% | 31.1% |
| CC1=CC[C@@H]2C(C)(C)C(=O)CC[C@@]2(C)[C@@H]1COc1ccc2ccc(=O)oc2c1 | 78.6% | 78.5% | 76.6% | 81% | 87.5% | 58.4% | 26.1% | 41.9% | 87.9% | 87.7% | 77% | 71.4% | 76.1% | 39% | 82% | 74.2% | 47.3% | 75.3% | 61.9% | 39.1% |
| COc1cc2c(O)n(CCCN3CCOCC3)c3c4cnc5cccc(c(=O)c3c2cc1OC)c54 | 57.4% | 29.2% | 38.9% | 19.4% | 16.9% | 30.6% | 20.9% | 10.5% | 11.3% | 66.2% | 45.6% | 63.5% | 14.1% | 30.2% | 73.7% | 12.2% | 30% | 56.1% | 15.1% | 11.8% |
| O=C(N/N=C1\c2ccccc2-c2cccc(C(=O)O)c21)c1ccc(O)cc1 | 107% | 98.3% | 74% | 96.3% | 101% | 92.1% | 99.1% | 93.8% | 98.9% | 102% | 102% | 97.2% | 91.1% | 80.4% | 98.1% | 99.5% | 86.9% | 73.1% | 89.9% | 99.8% |
| COCCCNc1nc(NC(=O)c2cc(OC)cc(OC)c2)cc(-c2cccnc2)n1 | 90.3% | 95.5% | 73.1% | 98.3% | 96.8% | 87.3% | 72.4% | 111% | 94.5% | 105% | 78.8% | 105% | 95.3% | 56.7% | 86.7% | 98.2% | 99.4% | 67.7% | 91.7% | 83.5% |
| COc1cc(NN=C(c2ccc(O)cc2)c2ccc(O)cc2)c([N+](=O)[O-])cc1[N+](=O)[O-] | 35% | 98.1% | 98.4% | -4.74% (active) | 40.5% | 73.1% | 14.3% | 73.9% | 34.4% | 81% | -70.2% (active) | 108% | 90.5% | -66.4% (active) | 93.5% | 42.4% | 97% | 125% | 103% | 94.6% |
| Nn1c(Nc2ccc(S(=O)(=O)Nc3ncccn3)cc2)nnc(/C=C/c2c(O)ccc3ccccc23)c1=O | 91.3% | 105% | 92.2% | 96.8% | 85.8% | 75.4% | 88.2% | 84.3% | 84.3% | 112% | 89.2% | 90.9% | 96.8% | 58.6% | 120% | 91.9% | 98.4% | 93.2% | 79.3% | 70.7% |
| CC1(C)C(=NO)C(C)(C)C1=NO | 102% | 105% | 96.5% | 107% | 113% | 90.7% | 103% | 109% | 108% | 113% | 117% | 114% | 110% | 104% | 104% | 112% | 109% | 109% | 7.92% (active) | 8.62% (active) |
| C=C(C)[C@@H]1CC[C@]2(C(N)=O)CC[C@]3(C)[C@H](CC[C@@H]4[C@@]5(C)CC[C@H](O)C(C)(C)[C@@H]5CC[C@]43C)[C@@H]12 | 6.36% [100 µM] (active) | -49.5% [100 µM] (active) | -39.1% [100 µM] (active) | 1.3% [100 µM] (active) | -69.3% [100 µM] (active) | -24.5% [100 µM] (active) | -39.6% [100 µM] (active) | -23.2% [100 µM] (active) | -72.8% [100 µM] (active) | 0.379% [100 µM] (active) | -31.2% [100 µM] (active) | -10.3% [100 µM] (active) | -45.8% [100 µM] (active) | -100% [100 µM] (active) | -69.8% [100 µM] (active) | -80.3% [100 µM] (active) | -64.3% [100 µM] (active) | -28.3% [100 µM] (active) | 3.11% [100 µM] (active) | 1.86% [100 µM] (active) |
| COc1ccc(C(C(=O)O)c2ccc(OC)cc2)cc1 | 99.4% | 114% | 72.2% | 113% | 113% | 101% | 110% | 116% | 106% | 107% | 111% | 106% | 121% | 108% | 114% | 109% | 112% | 86.7% | 100% | 104% |
| Cc1ccc(S(=O)(=O)Oc2ccc([N+](=O)[O-])cc2[N+](=O)[O-])cc1 | 19% | 98.2% | 98.9% | 110% | 94.4% | 83.6% | 76.5% | 82.5% | 10.1% | 113% | 78.8% | 101% | 32.7% | 73.6% | 110% | 104% | 82.3% | 94.3% | 23% | 54.2% |
| CCN(CC)c1ccc(/C=C/c2ccc3cc(C)ccc3[n+]2CC)cc1 | 13.3% | -14.4% (active) | 7.55% (active) | 24.8% | 9.59% (active) | -0.319% (active) | -97.5% (active) | 1.47% (active) | -8.32% (active) | 2.66% (active) | -32.3% (active) | 11.8% | 14.2% | 5.46% (active) | -4.22% (active) | 0.905% (active) | 15.7% | 5.43% (active) | 6.14% (active) | -15.3% (active) |
